Some test systems named below: DU-145 prostate; K-562 leukemia; MALME-3M melanoma; MDA-MB-231 breast; RXF 393 renal; SF-268 CNS; SF-295 CNS; SF-539 CNS; UACC-257 melanoma; M14 melanoma; HCT-15 colon; HT29 colon; SNB-75 CNS; SNB-19 CNS; U251 CNS; PC-3 prostate; SK-MEL-5 melanoma; UACC-62 melanoma; LOX IMVI melanoma; SK-MEL-28 melanoma.
Assay in all cases: NCI-60 one-dose screen, 48 h (100 = growth as untreated, 0 = no growth, -100 = all killed)
Common to all, as to conditions: 10 µM unless noted

The panel holds about 83,000 compounds, 20% with a hit somewhere; the sample as a whole holds those more often.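 Percent growth is the endpoint: 0 to 100 indicates growth inhibition (40 means 60% inhibition), 0 means no net growth, and negative values indicate cell death.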 Values without a mark were called inactive. Activity calls are given as the source filed them. How the source made its calls: active means growth percent below 10; inactive means the rest.

As to `Cc1ccc(-c2nc(SCc3nc4cc(Cl)c(Cl)cc4[nH]3)[nH]c(=O)c2C#N)cc1`, the growth with DU-145 prostate is 91.6%; with K-562 leukemia it was 93.4%; with MALME-3M melanoma, 95.6%; in the test with MDA-MB-231 breast it was 97.9%; in the test on RXF 393 renal, 108%; in the test on SF-268 CNS, 91.6%. Besides, the growth with SF-295 CNS is 104%; in the test with SF-539 CNS, 97.5%; in the test on UACC-257 melanoma it was 91.3%; in the test with M14 melanoma, 91.2%; in the test with HCT-15 colon, 104%; in the test on HT29 colon, 95.7%. The growth with SNB-75 CNS was 87.2%; in the test on SNB-19 CNS, 106%; in the test on U251 CNS, 98.7%; with PC-3 prostate, 94%; in the test on SK-MEL-5 melanoma it was 104%; in the test on UACC-62 melanoma, 99.5%. In addition, the growth in the test on LOX IMVI melanoma is 102%; with SK-MEL-28 melanoma, 111%.

As to `O=C(Nc1cc(Cl)ccc1O)c1cccc(Nc2ccnc(C(F)(F)F)c2)c1`, the growth is 54.9% in the test on DU-145 prostate; 7.05% (active) in the test with K-562 leukemia; 53.1% in the test with MALME-3M melanoma; 34.1% in the test with MDA-MB-231 breast; 65.8% in the test on RXF 393 renal; 55.2% in the test with SF-268 CNS. Also, the growth in the test with SF-295 CNS is 2.92% (active); in the test with SF-539 CNS, 48.1%; in the test with UACC-257 melanoma, 32.3%; in the test on M14 melanoma, 38.5%; in the test with HCT-15 colon, 42.9%; with HT29 colon, 87.4%. Besides, the growth with SNB-75 CNS is 61.4%; in the test with SNB-19 CNS, 44%; with U251 CNS it was 43.2%; in the test on PC-3 prostate, 28.2%; in the test on SK-MEL-5 melanoma, 4.5% (active); in the test on UACC-62 melanoma, 15.5%. The growth in the test on LOX IMVI melanoma was 38.5%; in the test on SK-MEL-28 melanoma it was 88.1%.

With `CCOC(=O)C(=CNc1cnc(Nc2ccc(N3CCOCC3)cc2)nc1Oc1ccc(OC)cc1)C(=O)OCC`, the growth is 73% in the test with DU-145 prostate; 49.2% in the test on K-562 leukemia; 39% in the test on MALME-3M melanoma; 59.7% in the test with MDA-MB-231 breast; 89.2% in the test on RXF 393 renal; 69.7% with SF-268 CNS. The growth in the test with SF-295 CNS was 75.9%; with SF-539 CNS, 24.7%; in the test on UACC-257 melanoma, 87.4%; with M14 melanoma it was 63.7%; with HCT-15 colon, 69.4%; in the test on HT29 colon, 40.6%. In addition, the growth is -14.3% (active) in the test with SNB-75 CNS; 41.7% in the test with SNB-19 CNS; -19.4% (active) in the test with U251 CNS; 67.7% with PC-3 prostate; 74% with SK-MEL-5 melanoma; 47.1% with UACC-62 melanoma. For the same compound, the growth in the test on LOX IMVI melanoma was 39.3%; in the test with SK-MEL-28 melanoma, 76.6%.

Regarding `COc1ccc(C(=S)N2CCN(c3ccc(Cl)cc3)CC2)cc1`, the growth is 113% in the test on DU-145 prostate; 88% in the test with K-562 leukemia; 125% with MALME-3M melanoma; 76.7% in the test with MDA-MB-231 breast; 126% in the test on RXF 393 renal; 100% in the test with SF-268 CNS. For the same compound, the growth in the test with SF-295 CNS was 117%; in the test with SF-539 CNS it was 102%; in the test on UACC-257 melanoma, 96.1%; with M14 melanoma, 99.7%; in the test on HCT-15 colon it was 116%; in the test with HT29 colon, 102%. Further, the growth in the test with SNB-75 CNS is 112%; in the test on SNB-19 CNS, 86.3%; with U251 CNS it was 101%; in the test on PC-3 prostate, 103%; with SK-MEL-5 melanoma it was 96.8%; with UACC-62 melanoma, 84.5%. Moreover, the growth in the test with LOX IMVI melanoma was 104%; with SK-MEL-28 melanoma, 110%.

In the case of `O=C(Cn1nnc2ccccc21)N/N=C/c1c[nH]c2ccccc12`, the growth is 81% with DU-145 prostate; 15.2% in the test with K-562 leukemia; 61% in the test with MALME-3M melanoma; 52% with MDA-MB-231 breast; 66.5% in the test on RXF 393 renal; 57.5% with SF-268 CNS. In addition, the growth with SF-295 CNS is 44.3%; with SF-539 CNS it was 51.9%; in the test on UACC-257 melanoma, 65.3%; in the test on M14 melanoma, 19.7%; with HCT-15 colon, 33.3%; in the test on HT29 colon, 13.1%. Further, the growth is 33.5% in the test on SNB-75 CNS; 41.3% in the test on SNB-19 CNS; 39.5% in the test with U251 CNS; 61.7% with PC-3 prostate; 28.4% in the test with SK-MEL-5 melanoma; 23% with UACC-62 melanoma. Further, the figures for the growth with LOX IMVI melanoma and in the test with SK-MEL-28 melanoma were 46.1% and 72.5%, respectively.

In the case of `CCN(CC)CCCOc1ccc2ncnc(Nc3ccc(Oc4cccc(C(F)(F)F)c4)c(Cl)c3)c2c1`, the growth with DU-145 prostate is 3.42% (active); in the test with K-562 leukemia, -28.6% (active); in the test with MALME-3M melanoma, -76.2% (active); with MDA-MB-231 breast, -42.2% (active); with RXF 393 renal it was -64.9% (active); with SF-268 CNS it was 35.1%. For the same compound, the growth was -61.7% (active) in the test with SF-295 CNS; -87.5% (active) in the test with SF-539 CNS; -60.5% (active) in the test with UACC-257 melanoma; -72% (active) in the test on M14 melanoma; -33.6% (active) in the test with HCT-15 colon; -44.6% (active) in the test with HT29 colon. Further, the growth in the test with SNB-75 CNS was 33.9%; in the test with SNB-19 CNS, 30.9%; in the test on U251 CNS, -28.6% (active); in the test with PC-3 prostate it was 8.76% (active); in the test with SK-MEL-5 melanoma it was -100% (active); in the test with UACC-62 melanoma it was -33.8% (active). For the same compound, the growth in the test with LOX IMVI melanoma was -100% (active); with SK-MEL-28 melanoma it was -89.1% (active).

Consider `CC(=O)ON1CCCC(P(=O)(OCCSC(=O)C(C)(C)C)OCCSC(=O)C(C)(C)C)C1=O` (stereo not given), for which the growth in the test on DU-145 prostate was 42.5%; with K-562 leukemia, 19.4%; in the test on MALME-3M melanoma it was 17.1%; in the test with MDA-MB-231 breast, 25.1%; in the test with RXF 393 renal, -26.7% (active); in the test with SF-268 CNS it was 19.2%. For the same compound, the growth in the test on SF-295 CNS is 55.5%; in the test with SF-539 CNS, 57.6%; in the test on UACC-257 melanoma, 54.2%; in the test on M14 melanoma it was 34.3%; in the test on HCT-15 colon, 12.1%; with HT29 colon it was 19.3%. Besides, the growth in the test on SNB-75 CNS was 52%; in the test on SNB-19 CNS it was 19%; with U251 CNS, 6.6% (active); with PC-3 prostate it was 48.1%; in the test with SK-MEL-5 melanoma, -2.99% (active); in the test on UACC-62 melanoma, 20.4%. The growth with LOX IMVI melanoma was 25.8%; with SK-MEL-28 melanoma it was 30.7%.

As to `CC1=CCC(OC(=O)C(C)(C)CC(O)(C(C)O)C(O)C2(C)C=CC(Cc3ccc(C(C)C)cc3)(C(C)C)CC2)(C(C)C)CC1` (stereo not given), the growth in the test with DU-145 prostate was 107%; in the test on K-562 leukemia, 9.06% (active); with MALME-3M melanoma, 92.2%; with MDA-MB-231 breast it was 95.9%; with RXF 393 renal, 97.8%; in the test on SF-268 CNS it was 98.5%. The growth is 97.1% in the test with SF-295 CNS; 93.3% in the test with SF-539 CNS; 98.7% in the test with UACC-257 melanoma; 96.1% in the test on M14 melanoma; 101% in the test on HCT-15 colon; 103% in the test with HT29 colon. For the same compound, the growth in the test on SNB-75 CNS was 72.5%; with SNB-19 CNS it was 98.2%; in the test on U251 CNS, 96.7%; in the test on PC-3 prostate, 96.8%; in the test on SK-MEL-5 melanoma it was 99.6%; in the test on UACC-62 melanoma it was 86.3%. Moreover, the growth is -50.6% (active) with LOX IMVI melanoma and 100% in the test on SK-MEL-28 melanoma.

The values above are taken from PubChem BioAssay (NCI).
